# Source: the supplement of paper PMC8728848
# The entries come from a sample that favours the strongest signals as a whole.
# Tests used:
# Experiment in all cases: glycan array binding signal (z-score within array); higher = stronger binding
# Conditions in all cases: glycan notation: IUPAC condensed, linker removed; mutation: D21K
# [1] = biological target: GalNAc(a1-3)GalNAc(b1-3)Gal(a1-4)Gal(b1-4)GlcNAc
# Outline: (§1)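 The binding signal is a Z-score computed within each array. Data were drawn from 3228 arrays in the Consortium for Functional Glycomics database, restricted to those with a known protein sequence. Scores were averaged over arrays of the same protein sequence at different concentrations or buffers, and over linkers, and negative values can be taken as non-binding.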
# [2] = biological target: GalNAc(b1-3)Gal(a1-4)Gal(b1-4)GlcNAc(b1-3)Gal(b1-4)Glc
# Outline: as §1
# GalNAc(b1-3)GlcNAc = biological target: GalNAc(b1-3)GlcNAc
# Outline: as §1
# GalNAc3S(b1-4)GlcNAc = biological target: GalNAc3S(b1-4)GlcNAc
# Outline: as §1
# GalNAc4S6S(b1-4)GlcNAc = biological target: GalNAc4S6S(b1-4)GlcNAc
# Outline: as §1
# Glc(a1-6)Glc(a1-6)Glc = biological target: Glc(a1-6)Glc(a1-6)Glc
# Outline: as §1
# GlcA(b1-3)GlcNAc = biological target: GlcA(b1-3)GlcNAc
# Outline: as §1
# [3] = biological target: GlcNAc(b1-2)[GlcNAc(b1-6)]Man(a1-6)[GlcNAc(b1-2)Man(a1-3)]Man(b1-4)GlcNAc(b1-4)GlcNAc
# Outline: as §1
# GlcNAc(b1-3)Gal = biological target: GlcNAc(b1-3)Gal
# Outline: as §1
# GlcNAc(b1-3)Gal(b1-4)Glc = biological target: GlcNAc(b1-3)Gal(b1-4)Glc
# Outline: as §1
# [4] = biological target: GlcNAc(b1-3)Gal(b1-4)GlcNAc
# Outline: as §1
# [5] = biological target: GlcNAc(b1-3)Gal(b1-4)GlcNAc(b1-3)Gal(b1-4)GlcNAc(b1-2)Man(a1-3)[GlcNAc(b1-3)Gal(b1-4)GlcNAc(b1-3)Gal(b1-4)GlcNAc(b1-2)Man(a1-6)]Man(b1-4)GlcNAc(b1-4)[Fuc(a1-6)]GlcNAc
# Outline: as §1
# [6] = biological target: GlcNAc(b1-3)Gal(b1-4)GlcNAc(b1-3)Gal(b1-4)GlcNAc(b1-3)Gal(b1-4)GlcNAc(b1-2)[GlcNAc(b1-3)Gal(b1-4)GlcNAc(b1-3)Gal(b1-4)GlcNAc(b1-3)Gal(b1-4)GlcNAc(b1-6)]Man(a1-6)[GlcNAc(b1-3)Gal(b1-4)GlcNAc(b1-3)Gal(b1-4)GlcNAc(b1-3)Gal(b1-4)GlcNAc(b1-2)Man(a1-3)]Man(b1-4)GlcNAc(b1-4)[Fuc(a1-6)]GlcNAc
# Outline: as §1
# [7] = biological target: GlcNAc(b1-3)Gal(b1-4)GlcNAc(b1-3)Gal(b1-4)GlcNAc(b1-3)Gal(b1-4)GlcNAc(b1-3)Gal(b1-4)GlcNAc(b1-2)[GlcNAc(b1-3)Gal(b1-4)GlcNAc(b1-3)Gal(b1-4)GlcNAc(b1-3)Gal(b1-4)GlcNAc(b1-3)Gal(b1-4)GlcNAc(b1-6)]Man(a1-6)[GlcNAc(b1-3)Gal(b1-4)GlcNAc(b1-3)Gal(b1-4)GlcNAc(b1-3)Gal(b1-4)GlcNAc(b1-3)Gal(b1-4)GlcNAc(b1-2)Man(a1-3)]Man(b1-4)GlcNAc(b1-4)[Fuc(a1-6)]GlcNAc
# Outline: as §1
# [8] = biological target: GlcNAc(b1-3)Gal(b1-4)GlcNAc(b1-6)[GlcNAc(b1-3)Gal(b1-3)]GalNAc
# Outline: as §1
# [9] = biological target: GlcNAc(b1-3)[GlcNAc(b1-4)][GlcNAc(b1-6)]GlcNAc
# Outline: as §1
# [10] = biological target: GlcNAc(b1-3)[GlcNAc(b1-6)]Gal(b1-4)GlcNAc
# Outline: as §1
# [11] = biological target: Neu5Ac(a2-3)Gal(b1-3)GlcNAc6S
# Outline: as §1
# [12] = biological target: Neu5Ac(a2-3)Gal(b1-4)GlcNAc(b1-3)Gal(b1-4)GlcNAc(b1-3)GalNAc
# Outline: as §1
# [13] = biological target: Neu5Ac(a2-3)Gal(b1-4)GlcNAc(b1-3)GalNAc
# Outline: as §1
# [14] = biological target: Neu5Ac(a2-6)Gal(b1-4)GlcNAc(b1-2)Man
# Outline: as §1
# [15] = biological target: Neu5Ac(a2-6)Gal(b1-4)GlcNAc(b1-2)Man(a1-3)[Neu5Ac(a2-3)Gal(b1-4)GlcNAc(b1-2)Man(a1-6)]Man(b1-4)GlcNAc(b1-4)GlcNAc
# Outline: as §1
# [16] = biological target: Neu5Ac(a2-6)Gal(b1-4)GlcNAc(b1-2)Man(a1-3)[Neu5Ac(a2-6)Gal(b1-4)GlcNAc(b1-2)Man(a1-6)]Man(b1-4)GlcNAc(b1-4)GlcNAc
# Outline: as §1
# [17] = biological target: Neu5Ac(a2-6)Gal(b1-4)GlcNAc(b1-2)[Neu5Ac(a2-6)Gal(b1-4)GlcNAc(b1-6)]Man(a1-6)[Neu5Ac(a2-6)Gal(b1-4)GlcNAc(b1-2)Man(a1-3)][GlcNAc(b1-4)]Man(b1-4)GlcNAc(b1-4)GlcNAc
# Outline: as §1
# [18] = biological target: Neu5Ac(a2-6)Gal(b1-4)GlcNAc(b1-3)Gal(b1-4)GlcNAc(b1-3)Gal(b1-4)GlcNAc
# Outline: as §1
# [19] = biological target: Neu5Ac(a2-6)Gal(b1-4)GlcNAc(b1-3)Gal(b1-4)GlcNAc(b1-3)GalNAc
# Outline: as §1
# [20] = biological target: Neu5Ac(a2-6)Gal(b1-4)GlcNAc(b1-3)GalNAc
# Outline: as §1
# [21] = biological target: Neu5Ac(a2-8)Neu5Ac(a2-3)Gal(b1-3)GalNAc(b1-4)[Neu5Ac(a2-8)Neu5Ac(a2-3)]Gal(b1-4)Glc
# Outline: as §1
binder,measurement,setting,value
KILRGVCKKIMRTFLRRISKKILTGKK [C7A (Sus scrofa)],glycan array binding signal (z-score),[1],0.64
same,glycan array binding signal (z-score),[2],1.58
same,glycan array binding signal (z-score),GalNAc(b1-3)GlcNAc,-0.947
same,glycan array binding signal (z-score),GalNAc3S(b1-4)GlcNAc,0.857
same,glycan array binding signal (z-score),GalNAc4S6S(b1-4)GlcNAc,2.43
same,glycan array binding signal (z-score),Glc(a1-6)Glc(a1-6)Glc,-0.06
same,glycan array binding signal (z-score),GlcA(b1-3)GlcNAc,0.609
same,glycan array binding signal (z-score),[3],-0.74
same,glycan array binding signal (z-score),GlcNAc(b1-3)Gal,-1.53
same,glycan array binding signal (z-score),GlcNAc(b1-3)Gal(b1-4)Glc,-0.83
same,glycan array binding signal (z-score),[4],-0.565
same,glycan array binding signal (z-score),[5],2.43
same,glycan array binding signal (z-score),[6],2.39
same,glycan array binding signal (z-score),[7],2.49
same,glycan array binding signal (z-score),[8],-0.629
same,glycan array binding signal (z-score),[9],-0.24
same,glycan array binding signal (z-score),[10],0.238
same,glycan array binding signal (z-score),[11],1.71
same,glycan array binding signal (z-score),[12],2.25
same,glycan array binding signal (z-score),[13],0.438
same,glycan array binding signal (z-score),[14],-0.792
same,glycan array binding signal (z-score),[15],0.295
same,glycan array binding signal (z-score),[16],0.295
same,glycan array binding signal (z-score),[17],0.348
same,glycan array binding signal (z-score),[18],0.41
same,glycan array binding signal (z-score),[19],0.528
same,glycan array binding signal (z-score),[20],1.32
same,glycan array binding signal (z-score),[21],-0.48
